Records with an inconclusive call do not appear. A call without a number means that no potency is given here. The source made the active and inactive calls. The call rests on the fitted dose curve; in most records, active means well fitted inhibition curve with a large enough effect; inconclusive means small, poorly fitted or top-dose-only effect; inactive means no such curve, though single readings can be large or run the other way. Where a SMILES comes first, the peptide text is derived from it. The star is where a group is joined. PhAc = O=C(Cc1ccccc1)*
molecular target: Cytochrome P450 3A7 (Homo sapiens) (UniProt P24462); experiment: Cytochrome P450 family 3 subfamily A member 7 (CYP3A7) small molecule antagonists: luciferase biochemical qHTS assay (AID 1963596); details: P450-Glo CYP3A7 enzyme luminescence, 1 h; series mostly up to 57.4 µM; further: nearly all actives have a fitted effect of over 40% in size
Procedure, shortened: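 Recombinant CYP3A7 P450-Glo luminescent assay: enzyme-proluciferin substrate mix preincubated with compound 10 min at room temperature, reaction started with NADPH regeneration system for 1 h. Luciferin detected by luminescence; ketoconazole as positive control.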

Sequence of Cytochrome P450 3A7 (Homo sapiens) (P24462 whole entry, looked up): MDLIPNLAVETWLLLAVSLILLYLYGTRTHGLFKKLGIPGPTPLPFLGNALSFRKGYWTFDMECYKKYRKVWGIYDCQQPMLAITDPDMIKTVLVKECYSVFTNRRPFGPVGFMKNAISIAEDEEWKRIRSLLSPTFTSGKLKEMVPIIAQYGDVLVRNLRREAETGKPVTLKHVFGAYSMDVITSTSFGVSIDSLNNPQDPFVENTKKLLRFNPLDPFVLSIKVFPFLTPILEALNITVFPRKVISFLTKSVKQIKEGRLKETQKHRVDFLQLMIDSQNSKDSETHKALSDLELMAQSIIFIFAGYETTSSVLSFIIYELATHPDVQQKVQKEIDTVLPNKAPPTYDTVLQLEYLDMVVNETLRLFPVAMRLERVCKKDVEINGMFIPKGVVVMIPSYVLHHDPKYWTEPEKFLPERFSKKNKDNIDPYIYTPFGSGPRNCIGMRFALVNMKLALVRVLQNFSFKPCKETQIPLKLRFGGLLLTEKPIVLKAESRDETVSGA

Row | Structure (SMILES) | Potency
1 | COc1ccc(NC(=O)Cn2cc(C(=O)c3cccs3)c3ccccc32)cc1 | inactive
2 | CCOc1ccc(NC(=S)N2CCC(C(O)(c3ccccc3)c3ccccc3)CC2)cc1 | inactive
3 | COc1ccc(-n2[nH]c(=O)c3[nH]c4cc(Cl)ccc4c(=O)c3c2=O)c(C)c1 | inactive
4 | CC(C)(C)NS(=O)(=O)c1cncc(-c2cc(F)c3nc(N)nn3c2)c1 | inactive
5 | COc1ccc(NC(=O)c2ccc(-c3ccc(C(N)=O)cc3C)cc2)cc1N1CCN(C)CC1 | inactive
6 | O=C(O)Cc1cn(-c2ccccc2)nc1-c1ccc(Cl)cc1 | inactive
7 | Cc1ccc(-c2nnc(Nc3ccccc3)c3ccccc23)cc1S(=O)(=O)NCc1nc2ccccc2[nH]1 | inactive
8 | CCCc1ccc(C(=O)O)cc1 | inactive
9 | CC12CCC(C[N+](C)(CCC[N+](C)(C)C)C1)C2(C)C (stereo not given) | inactive
10 | CC(C)Nc1nc(Nc2ccccc2)nc(-c2ccccc2)n1 | inactive
11 | CCCCCCCCCC(=O)O | inactive
12 | CCC(CC)Nc1nc(C)c(-c2ccc(OC(F)(F)F)cc2OC)nc1OC | inactive
13 | Cc1ccc(-c2nnc(Nc3ccc(Br)cc3)c3ccccc23)cc1S(=O)(=O)NCc1nc2ccccc2[nH]1 | inactive
14 | N#Cc1cc(C2=Nc3ccc(Br)cc3NC(=O)C2)ccn1 | inactive
15 | COc1ccc(C(=O)NC(c2ccccc2Cl)c2cc(Cl)c3cccnc3c2O)cc1 (stereo not given) | inactive
16 | C=C(C)[C@H]1CC=C(C)CC1 | inactive
17 | CCOC(=O)CNC(=O)[C@@H]1CCCN1C(=O)Cc1ccccc1 (PhAc-Pro-Gly-OEt) | inactive
18 | N=C(N)n1cccn1 | inactive
19 | CCc1ccc(OCCn2c(C3CC(=O)N(Cc4ccc(F)cc4)C3)nc3ccccc32)cc1 (stereo not given) | inactive
20 | COc1ccc(NC(=O)CSc2nc(-c3cccs3)cc(C(F)(F)F)n2)cc1OC | inactive

Row | Structure (SMILES) | Potency
21 | NCC1OC(OC2C(N)CC(N)C(OC3OC(CO)C(O)C(N)C3O)C2O)C(N)CC1O (stereo not given) | inactive
22 | Cc1cc(N)c2cc(NC(=O)Nc3ccc4nc(C)cc(N)c4c3)ccc2n1 | inactive
23 | CCCCCCCC(=O)O | inactive
24 | CC(C)c1cccc2c(-c3ccccc3)cc(-c3ccc(-c4ccc(C(=O)O)cc4)[nH]3)nc12 | inactive
25 | Cc1cc(C)cc(NC(=O)CSc2c(C(C)C)cnc3c2c(=O)n(C)c(=O)n3C)c1 | inactive
26 | COc1ccc2cc(Br)ccc2c1 | inactive
27 | Cc1ccc(S(=O)(=O)N2CCc3cc(C(=O)Nc4ccc(C(F)(F)F)cc4)ccc32)cc1 | inactive
28 | CCOc1ccc(C(NC(=O)c2cc(OC)c(OC)c(OC)c2)c2cc(Cl)c3cccnc3c2O)cc1 (stereo not given) | inactive
29 | CCc1ccc(CN(Cc2ccco2)C(=O)COc2ccccc2Cl)cc1 | inactive
30 | C[N+]1(CCCCC[N+]2(C)CCCC2)CCCC1 | inactive
31 | CC(C)(F)C[C@@H](N[C@@H](c1ccc(-c2ccc(S(C)(=O)=O)cc2)cc1)C(F)(F)F)C(=O)NC1(C#N)CC1 | inactive
32 | COC(=O)c1ccccc1O | inactive
33 | O=C(O)c1cccc(-c2ccc(-c3cn(C(=O)N4CCCCC4Cc4ccccc4)nn3)cc2)c1 (stereo not given) | inactive
34 | O=C(Nc1cccc(Cl)c1)Nc1ccccc1OCc1cc(=O)n2ccccc2n1 | inactive
35 | CCC(COC)n1nnc2c(Nc3ccc(OC)cc3C)nc(C)cc21 (stereo not given) | inactive
36 | CC(=O)NC[C@H]1CN(c2ccc(N3CCSCC3)c(F)c2)C(=O)O1 | inactive
37 | Nc1ncnc2c1c(-c1ccc(Cl)cc1)nn2-c1cccc(-c2cnnn2Cc2cccc(-c3ccccc3)c2)c1 | inactive
38 | O=C(Nc1ccc(Cl)c(Cl)c1)C1CC1 | inactive
39 | CO/N=C(\C(=O)N[C@@H]1C(=O)N2C(C(=O)O)=C(COC(C)=O)CS[C@H]12)c1csc(N)n1 | inactive
40 | COc1ccc(CC(=O)Nc2c(C(=O)N3CCN(c4ccccc4F)CC3)oc3ccccc23)cc1OC | inactive
